The source of these data is article PMC9838217, “Structure of SALL4 zinc finger domain reveals link between AT-rich DNA binding and Okihiro syndrome”.

Where a chain is given by its changes, count along the chain named.

For test [1], the target named is T1, SALL4 ZFC4 R900W (HT-SELEX) (Mus musculus, UniProt Q8BX22 870-940, R900W).
T1 sequence: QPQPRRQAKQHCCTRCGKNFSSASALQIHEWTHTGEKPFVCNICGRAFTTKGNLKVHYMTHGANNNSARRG
As to the kind of experiment: HT-SELEX; high values mean tight binding. As to conditions: protein: recombinant; vector His6-GST; dsDNA, one strand shown. The method in brief: (§1)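 Recombinant mouse SALL4 zinc finger cluster 4 (residues 870–940, 1 µg), purified, was mixed with library DNA (1.5 µg in the first cycle, 200 ng thereafter) in 100 µl of buffer containing 10 mM Tris–HCl pH 7.5, 50 mM NaCl, poly(dI-dC) and DTT, and left for 10 min at room temperature. Complexes were captured on Ni2+ beads, washed, amplified by PCR and reselected for up to 6 cycles in triplicate, after which MiSeq sequencing and a 6-mer scan followed. Binding signal is the read fraction of each canonical k-mer, given as fold change relative to the starting random library.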

Test [2] concerns the target T2, SALL4 ZFC4 G921D (HT-SELEX) (Mus musculus, UniProt Q8BX22 870-940, G921D).
T2 sequence: T1 sequence with W31R, G52D
As to the kind of experiment: HT-SELEX; high values mean tight binding. To be noted: protein: recombinant; vector His6-GST; dsDNA, one strand shown. The method in brief: as §1

Take GGGACC: the binding signal in test [1] is 0.257 ± 0.0113 fold-change vs cycle 0; in test [2], 0.386 ± 0.0917 fold-change vs cycle 0.
As to TCGCGA, the figures for the binding signal in test [1] and in test [2] were 0.248 ± 0.0259 fold-change vs cycle 0 and 0.374 ± 0.0699 fold-change vs cycle 0, respectively.
Regarding ATGGCC, the binding signal turned out to be 0.263 ± 0.0192 fold-change vs cycle 0 in test [1] and 0.413 ± 0.0521 fold-change vs cycle 0 in test [2].
On the same counts, the results for GGCGAA are 0.216 ± 0.00992 fold-change vs cycle 0 and 0.36 ± 0.0782 fold-change vs cycle 0.
For the sequence GCATTA, the figures for the binding signal in test [1] and in test [2] were 1.09 ± 0.0461 fold-change vs cycle 0 and 1.15 ± 0.019 fold-change vs cycle 0, respectively.
Take CGCGCG: the binding signal came out at 0.0217 ± 0.00502 fold-change vs cycle 0 in test [1] and 0.0939 ± 0.0507 fold-change vs cycle 0 in test [2].
Turning to GCGCCC, the binding signal in test [1] was found to be 0.0344 ± 0.0044 fold-change vs cycle 0; in test [2], 0.116 ± 0.0623 fold-change vs cycle 0.
Taken in the same sequence, the figures for GAGCGC were 0.088 ± 0.00871 fold-change vs cycle 0 and 0.196 ± 0.0698 fold-change vs cycle 0.
Taken in the same sequence, the figures for CGACCA were 0.322 ± 0.0112 fold-change vs cycle 0 and 0.456 ± 0.0665 fold-change vs cycle 0.
On the same counts, the results for GACGGC are 0.105 ± 0.00605 fold-change vs cycle 0 and 0.211 ± 0.0714 fold-change vs cycle 0.
For GGGCCA, the binding signal was 0.129 ± 0.0234 fold-change vs cycle 0 in test [1] and 0.254 ± 0.0851 fold-change vs cycle 0 in test [2].
Taken in the same sequence, the figures for CGCATC were 0.304 ± 0.00796 fold-change vs cycle 0 and 0.441 ± 0.0726 fold-change vs cycle 0.
Taken in the same sequence, the figures for GTCCGA were 0.371 ± 0.00646 fold-change vs cycle 0 and 0.506 ± 0.055 fold-change vs cycle 0.
Taken in the same sequence, the figures for CTCGGC were 0.127 ± 0.0136 fold-change vs cycle 0 and 0.231 ± 0.0599 fold-change vs cycle 0.
Turning to GGACCC, the figures for the binding signal in test [1] and in test [2] were 0.246 ± 0.0211 fold-change vs cycle 0 and 0.387 ± 0.0656 fold-change vs cycle 0, respectively.
As for GCCGCC, the binding signal in test [1] was 0.0335 ± 0.00625 fold-change vs cycle 0; in test [2] it was 0.107 ± 0.0564 fold-change vs cycle 0.
Taken in the same sequence, the figures for CGCTCA were 0.311 ± 0.0311 fold-change vs cycle 0 and 0.445 ± 0.0603 fold-change vs cycle 0.
Taken in the same sequence, the figures for GCCAGC were 0.102 ± 0.00774 fold-change vs cycle 0 and 0.211 ± 0.0594 fold-change vs cycle 0.
On the same counts, the results for GAGCCA are 0.301 ± 0.00918 fold-change vs cycle 0 and 0.466 ± 0.0659 fold-change vs cycle 0.
On to ATGATG, for which the binding signal in test [1] is 1.51 ± 0.0621 fold-change vs cycle 0; in test [2], 1.43 ± 0.0931 fold-change vs cycle 0.
Taken in the same sequence, the figures for ACGCTC were 0.345 ± 0.00842 fold-change vs cycle 0 and 0.503 ± 0.071 fold-change vs cycle 0.
Taken in the same sequence, the figures for CGCTGC were 0.0919 ± 0.0151 fold-change vs cycle 0 and 0.201 ± 0.0834 fold-change vs cycle 0.
Taken in the same sequence, the figures for GGTCGA were 0.33 ± 0.0136 fold-change vs cycle 0 and 0.48 ± 0.0759 fold-change vs cycle 0.
In the case of CGAGCC, the binding signal in test [1] worked out at 0.138 ± 0.0111 fold-change vs cycle 0; in test [2] it was 0.272 ± 0.0858 fold-change vs cycle 0.
On the same counts, the results for ACTGGC are 0.318 ± 0.0103 fold-change vs cycle 0 and 0.448 ± 0.0505 fold-change vs cycle 0.
Taken in the same sequence, the figures for CGGCAG were 0.106 ± 0.00823 fold-change vs cycle 0 and 0.214 ± 0.0627 fold-change vs cycle 0.
Taken in the same sequence, the figures for CTCTTA were 1.6 ± 0.108 fold-change vs cycle 0 and 1.46 ± 0.111 fold-change vs cycle 0.
Regarding CCGTGC, the binding signal in test [1] was determined as 0.143 ± 0.00796 fold-change vs cycle 0; in test [2], 0.251 ± 0.0641 fold-change vs cycle 0.
On the same counts, the results for TCGGCA are 0.208 ± 0.0109 fold-change vs cycle 0 and 0.351 ± 0.0637 fold-change vs cycle 0.
Regarding GCCGGA, the binding signal in test [1] is 0.106 ± 0.00682 fold-change vs cycle 0; in test [2], 0.224 ± 0.0644 fold-change vs cycle 0.
On to CCCGGG, for which the binding signal in test [1] was found to be 0.132 ± 0.0102 fold-change vs cycle 0; in test [2], 0.234 ± 0.0711 fold-change vs cycle 0.
On the same counts, the results for ACCGCC are 0.117 ± 0.0115 fold-change vs cycle 0 and 0.235 ± 0.0718 fold-change vs cycle 0.
On the same counts, the results for CGCAGC are 0.0883 ± 0.014 fold-change vs cycle 0 and 0.191 ± 0.0678 fold-change vs cycle 0.
On the same counts, the results for GGCTGA are 0.349 ± 0.0304 fold-change vs cycle 0 and 0.483 ± 0.072 fold-change vs cycle 0.
In the case of AACGCC, the binding signal in test [1] is 0.242 ± 0.0243 fold-change vs cycle 0; in test [2] it was 0.377 ± 0.0751 fold-change vs cycle 0.
On the same counts, the results for TGCCCA are 0.29 ± 0.00772 fold-change vs cycle 0 and 0.437 ± 0.0679 fold-change vs cycle 0.
On the same counts, the results for GGTATA are 1.34 ± 0.0665 fold-change vs cycle 0 and 1.3 ± 0.0853 fold-change vs cycle 0.
Taken in the same sequence, the figures for ACCGGG were 0.239 ± 0.0269 fold-change vs cycle 0 and 0.357 ± 0.0693 fold-change vs cycle 0.
On to GCCCAC, for which the binding signal stood at 0.151 ± 0.00605 fold-change vs cycle 0 in test [1] and 0.271 ± 0.0717 fold-change vs cycle 0 in test [2].
Taken in the same sequence, the figures for CGGTGC were 0.129 ± 0.00419 fold-change vs cycle 0 and 0.238 ± 0.0719 fold-change vs cycle 0.
On the same counts, the results for AGTGGC are 0.299 ± 0.0198 fold-change vs cycle 0 and 0.455 ± 0.0604 fold-change vs cycle 0.
On the same counts, the results for AGCGGG are 0.168 ± 0.0263 fold-change vs cycle 0 and 0.277 ± 0.0671 fold-change vs cycle 0.
For ACGAGC, the figures for the binding signal in test [1] and in test [2] were 0.322 ± 0.019 fold-change vs cycle 0 and 0.459 ± 0.061 fold-change vs cycle 0, respectively.
With CCGCTC, the binding signal in test [1] came out at 0.151 ± 0.0178 fold-change vs cycle 0; in test [2] it was 0.273 ± 0.0659 fold-change vs cycle 0.
Taken in the same sequence, the figures for CCCACC were 0.282 ± 0.00918 fold-change vs cycle 0 and 0.397 ± 0.0572 fold-change vs cycle 0.
On the same counts, the results for GGCGAC are 0.0863 ± 0.00668 fold-change vs cycle 0 and 0.208 ± 0.0638 fold-change vs cycle 0.
On the same counts, the results for CCACCG are 0.209 ± 0.0206 fold-change vs cycle 0 and 0.322 ± 0.0675 fold-change vs cycle 0.
As to GATGGC, the binding signal turned out to be 0.36 ± 0.0133 fold-change vs cycle 0 in test [1] and 0.489 ± 0.0668 fold-change vs cycle 0 in test [2].
Taken in the same sequence, the figures for AGGCCT were 0.384 ± 0.0275 fold-change vs cycle 0 and 0.516 ± 0.0785 fold-change vs cycle 0.
Taken in the same sequence, the figures for CCCGAG were 0.2602 ± 0.00145 fold-change vs cycle 0 and 0.386 ± 0.0692 fold-change vs cycle 0.
Take CCGCCA: the figures for the binding signal in test [1] and in test [2] were 0.105 ± 0.00392 fold-change vs cycle 0 and 0.218 ± 0.0543 fold-change vs cycle 0, respectively.
Consider CCCGCC, for which the binding signal in test [1] was 0.0634 ± 0.0031 fold-change vs cycle 0; in test [2], 0.164 ± 0.0698 fold-change vs cycle 0.
On the same counts, the results for CCACGC are 0.141 ± 0.0119 fold-change vs cycle 0 and 0.248 ± 0.0561 fold-change vs cycle 0.
Taken in the same sequence, the figures for AGCGTC were 0.301 ± 0.0204 fold-change vs cycle 0 and 0.444 ± 0.0717 fold-change vs cycle 0.
On the same counts, the results for CTGCGC are 0.08 ± 0.0196 fold-change vs cycle 0 and 0.173 ± 0.0775 fold-change vs cycle 0.
As to CGCTAG, the results for the binding signal in test [1] and in test [2] were 0.338 ± 0.0234 fold-change vs cycle 0 and 0.465 ± 0.071 fold-change vs cycle 0, respectively.
On the same counts, the results for CGTGCA are 0.286 ± 0.00377 fold-change vs cycle 0 and 0.417 ± 0.0517 fold-change vs cycle 0.
On the same counts, the results for AGGCAC are 0.34 ± 0.0246 fold-change vs cycle 0 and 0.486 ± 0.0565 fold-change vs cycle 0.
Taken in the same sequence, the figures for GCTGCA were 0.256 ± 0.0235 fold-change vs cycle 0 and 0.379 ± 0.0774 fold-change vs cycle 0.
Consider AGAGGC, for which the binding signal was 0.355 ± 0.0197 fold-change vs cycle 0 in test [1] and 0.484 ± 0.0611 fold-change vs cycle 0 in test [2].
